Test results reported in PubChem BioAssay AID651871 (Sanford-Burnham Center for Chemical Genomics, 2012).
Several values for one entry are separate records, joined by “and”; a condition that tells them apart may be missing. Equal values may be shown once.

test system: HL-1; assay: cardiomyocyte survival under oxidative or metabolic stress – cell-based, panel, H9c2 and HL-1, ATP luminescence, set 2, SAR follow-up (AID 651871); details: H9c2/HL-1 cardiomyocytes, H2O2 oxidative stress; with H2O2, run 3, at 79 µM (top of the series);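 also: cells exposed to stressor for 2 h before ATP readout; reference of the scale not given here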

| Structure (SMILES) | activity (protection/inhibition) |
| --- | --- |
| COc1ccc2nc(-c3cc(OC)c(OC)c(OC)c3)cc(C(=O)NCC(=O)Nc3ccc(C(C)=O)cc3)c2c1 | 19.5% and 32.9% |
| COc1ccc2c(c1OC)C(=O)N1c3ccccc3C(=O)N(Cc3cccc(Cl)c3Cl)C21 (centres undefined) | 5.43% and -7.46% and 6.3% |
| COc1cc(-c2cc(C(=O)Nc3cccc(C(=O)NCc4ccccc4)c3)c3ccccc3n2)cc(OC)c1OC | 14.7% |
| CCOC(=O)c1cccc(NC(=O)CNC(=O)c2cc(-c3cc(OC)c(OC)c(OC)c3)nc3ccccc23)c1 | 48.4% |
